Compound activity: PubChem, The Scripps Research Institute Molecular Screening Center
Sampled rows, rich in hits. Any-hit rate of the full collection: about 3.4%.
FBW7 act – human FBW7 E3 ligase activation, primary screen; Q969H0; AlphaScreen FBW7–phospho-cyclin E peptide binding, activator screen; normalized activity (activation), % at 26.1 µM; 650,000 tested, 0.13% active; in the data active means normalized activity above about 1.9%;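 further: purified mutant Fbw7 with reduced substrate affinity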
TEAD-YAP inh – TEAD-YAP interaction inhibition; HEK-TIYL cells, TEAD-Gal4/YAP UAS-luciferase luminescence; 640,000 tested, 1.4% active; inhibition, % at 9.12 µM; in the data active means inhibition above about 32%
GPR151 activ – human GPR151 activation | Q8TDV0 | PathHunter beta-arrestin GPR151 cells, luminescence | activation, % at 11.2 µM | 650,000 tested, 1% active; in the data active means activation above about 4.9%
MITF inh – human MITF inhibition, primary screen; 650,000 tested, 0.91% active; AlphaScreen MITF homodimerization, bead proximity signal; inhibition, % at 2.6 µM; AID 1259374; O75030; in the data active means inhibition above about 50%
Target sequence (O75030 whole entry, looked up): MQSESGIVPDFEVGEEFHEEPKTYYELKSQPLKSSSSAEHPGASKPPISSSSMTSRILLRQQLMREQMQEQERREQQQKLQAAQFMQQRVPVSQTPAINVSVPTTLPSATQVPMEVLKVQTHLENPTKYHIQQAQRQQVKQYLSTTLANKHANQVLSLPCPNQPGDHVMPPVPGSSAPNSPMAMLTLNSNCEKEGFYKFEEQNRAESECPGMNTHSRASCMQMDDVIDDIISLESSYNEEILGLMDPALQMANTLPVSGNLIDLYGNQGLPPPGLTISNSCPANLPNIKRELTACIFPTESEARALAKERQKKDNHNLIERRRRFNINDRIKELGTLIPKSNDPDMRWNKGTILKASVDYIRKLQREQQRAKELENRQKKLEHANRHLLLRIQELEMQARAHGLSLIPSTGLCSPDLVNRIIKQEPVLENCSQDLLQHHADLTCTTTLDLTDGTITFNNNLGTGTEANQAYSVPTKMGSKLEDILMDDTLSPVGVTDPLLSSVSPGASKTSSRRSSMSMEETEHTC
GPR151 conf act – confirmation of human GPR151 activators. shares compounds with GPR151 activ. GPR151 PathHunter beta-arrestin cells, luminescence, 90 min; % of EA-reagent control over plate median. activation, % at 11.2 µM. 6,700 tested, under 10 active. AID 1508609;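 active means mean percent activation across replicates above the confirmation screen cutoff of 4.91%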
GPR119 counter – activates human GPR119 in a GPR151 counter-screen; 6,700 tested, 0.3% active; activation, % at 11.2 µM; shares compounds with GPR151 activ; AID 1508611; GPR119 PathHunter beta-arrestin cells, luminescence, 90 min; 0 = compound-well median, 100 = enzyme-acceptor control;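 active means mean percent activation in the counterscreen above 29.09%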;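 further: counterscreen on off-target GPR119 to flag nonselective hits from the GPR151 activator screen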
Hits are given with their value; i = inactive; nt = not tested or not shown; ! = not confirmed by another sample.

SMILES | FBW7 act | TEAD-YAP inh | GPR151 activ | MITF inh | GPR151 conf act | GPR119 counter
COc1ccccc1-n1nc(C(=O)Nc2ccc(Cl)cn2)c2ccccc2c1=O | i | i | 7.6 | i | i | i
Cc1nn(-c2ccccc2)c(Cl)c1/C=C1\SC(=S)NC1=O | i | i | 5.3 | i | i | i
Cc1ccc(C)c(NC(=O)C23CCC(C)(C(=O)C2)C3(C)C)c1 (centres undefined) | i | i | i | i | nt | nt
COc1cccc(C(=O)COC(=O)c2cccc(NC(=O)c3ccccc3)c2)c1 | i | i | 6.1 | i | i | i
NC(=O)c1c(NC(=O)Cn2nnc(-c3ccccc3Cl)n2)sc2c1CCCC2 | i | i | 6.4 | i | i | i
CC(C)c1ccc(NS(=O)(=O)c2ccc3[nH]cc(C(=O)N4CCCC4)c(=O)c3c2)cc1 | i | i | 9.7 | i | i | i
Cc1cn2c3c(=O)n(CC(N)=O)c(=O)n(C)c3nc2n1-c1ccc(Cl)cc1 | i | i | 5.7 | i | i | i
O=C1N[C@H](CO)C(=O)N2CCN(C(=O)c3ccc(F)cc3)C[C@H]12 | i | i | i | i | nt | nt
N#Cc1ccc(CSc2nnc(-c3cccc(S(=O)(=O)N4CCCCC4)c3)o2)cc1 | i | i | 8.7 | i | i | i
CCOC(=O)c1[nH]c(C)c(CNC2CCCCC2)c1C | i | i | i | i | nt | nt
Cc1cccc(/C=N/NC(=O)c2cccnc2)n1 | i | i | i | i | nt | nt
COCCNC(=O)c1ccc2c(=O)n(Cc3ccco3)c(SCC(=O)Nc3ccccc3Cl)nc2c1 | i | i | i | i | nt | nt
CC(=O)c1cccc(-c2nc(NC3CC3)c3ncn(C4CCCCC4)c3n2)c1 | i | i | 9.4 | i | i | i
COc1ccc(Cl)cc1NC(=O)CN(C)S(=O)(=O)c1ccc(Br)cc1 | i | i | i | i | nt | nt
COc1ccc(/C=N/NC(=O)CNc2ccc3ccccc3c2)cc1OC | i | i | 5.9 | i | i | i
COC(=O)c1cc2c(N3CCC(Cc4ccccc4)CC3)ncnc2s1 | i | i | 5.5 | i | i | i
CC(=O)c1ccc(NC(=O)COC(=O)CCC2CCCCC2)cc1 | i | i | i | i | nt | nt
c1ccc(CNc2nc(Nc3ccncc3)nc3c2ncn3-c2ccccc2)cc1 | i | i | 6.6 | i | i | i
COCCO[C@H]1[C@H](NC(=O)C(C)C)c2ccccc2C12CCN(C(=O)CCC(C)C)CC2 | i | i | 5.2 | i | i | i
CS(=O)(=O)N(CC(=O)Nc1ccccc1C(F)(F)F)C1CCCCC1 | i | i | i | i | nt | nt
COc1cc(Nc2ccc(NC(=O)Nc3ccccc3)cc2)nc(C)n1 | i | i | 7.9 | i | i | i
Cc1cccc(-n2c(O)c(/C=N/NC(=O)c3ccccc3Cl)c3ccccc3c2=O)n1 | i | i | i | i | nt | nt
CC(C)C(=O)Nc1ccc(NC(=O)C2CCCCC2)cn1 | i | i | i | i | nt | nt
Cc1ccc(N2CC(C(=O)O)CC2=O)c(C)c1 (centres undefined) | i | i | i | i | nt | nt
c1ccc(-n2cnc3c(NCc4cccnc4)nc(-c4ccc(N5CCOCC5)nc4)nc32)cc1 | i | 46 | 5.7 | i | i | i
SMILES | FBW7 act | TEAD-YAP inh | GPR151 activ | MITF inh | GPR151 conf act | GPR119 counter
O=c1[nH]c(=S)n(-c2ccccc2)c(O)c1/C=C1\C=CC=N1 | i | i | i | i | nt | nt
CCCCCOC(=O)C1=C(C)N(C)C(=O)NC1c1ccccc1Cl (centres undefined) | i | i | 5.0 | i | i | i
COc1cccc(CNC(=O)c2cnn3c(C)c(Cc4c(C)cc(C)cc4C)c(C)nc23)c1 | i | i | i | i | nt | nt
CC(=O)N1CC(C)Oc2cc(S(=O)(=O)Nc3ccccc3Cl)ccc21 (centres undefined) | i | i | i | i | nt | nt
CCCCNC(=S)NNC(=O)C12CC3CC(CC(C3)C1)C2 | i | i | i | i | nt | nt
CCOC(=O)C1CCN(C(=O)Nc2ccc(Cl)cc2Cl)CC1 | i | i | 5.4 | i | i | i
COc1ccc(NC(=O)C2C3C=CC4(O3)C2C(=O)N(C(C)CCc2ccccc2)C4C(=O)NC2CCCC(C)C2C)cc1 (centres undefined) | i | i | 7.0 | i | i | i
O=C(CNC1CCCCCC1)Nc1ccccc1N1CCCCC1 | i | i | i | i | nt | nt
CC(=O)N1CCN(CC(=O)Nc2ccc3c(c2)OC(F)(F)O3)CC1 | i | i | i | i | nt | nt
O=C(Nc1ccc(S(=O)(=O)N2CCCC2)cc1)c1nn2c(C(F)(F)F)cc(-c3ccccc3)nc2c1Br | i | i | i | i | nt | nt
CCCNc1ccnc2c(-c3cccc(C(C)=O)c3)cnn12 | i | i | i | i | nt | nt
NC(=O)CSc1nc2ccccc2n1C1CCCCC1 | i | i | i | i | nt | nt
CCOC(=O)c1c(NC(=S)Nc2cccnc2)sc(C)c1C | i | i | 5.3 | i | i | i
COc1ccc(S(=O)(=O)NCc2csc(-c3cccnc3)n2)cc1OC | i | i | 6.5 | i | i | i
Cc1cc(=O)oc2cc(OC(C)C(=O)Nc3ccccc3)ccc12 (centres undefined) | i | i | 5.3 | i | i | i
O=C(NC1CCCC1)c1ccc2c(c1)NC(=O)C(CS(=O)(=O)Cc1ccccc1Cl)N2 (centres undefined) | i | i | i | i | nt | nt
Cc1cc(Br)ccc1NC(=O)NCc1noc2ccccc12 | i | i | 6.1 | i | i | i
CCOC(=O)c1c(NC(C)=O)sc2c1CCCC2=O | i | i | i | i | nt | nt
CCn1ccnc1CN1CCN(Cc2ccc(F)cc2)C(CCO)C1 (centres undefined) | i | i | 13 | i | i | i
O=C(O)CNS(=O)(=O)c1ccc2ccccc2c1 | i | i | i | i | nt | nt
NC(=O)c1ccc(-c2nc(Nc3ccc(Oc4ccccc4)cc3)c3[nH]cnc3n2)cc1 | i | i | i | i | nt | nt
COc1cc(Nc2ccnc(NC3CCN(Cc4ccccc4)CC3)n2)cc(OC)c1OC | i | i | i | i | nt | nt
CCOC(=O)c1cnc(SCc2nc(N)nc(Nc3ccccc3)n2)nc1N | i | i | i | i | nt | nt
COc1cc(C(=O)N2CCCC2C(=O)O)cc(OC)c1OC (centres undefined) | i | i | 5.0 | i | i | i
CCOc1ccc(NC(=O)c2ccc3c(=O)n(Cc4ccc(OC)cc4)c(=S)[nH]c3c2)cc1 | i | i | i | i | nt | nt
SMILES | FBW7 act | TEAD-YAP inh | GPR151 activ | MITF inh | GPR151 conf act | GPR119 counter
COc1ccc2c(c1)C(=O)C(OC(=O)N[C@H](C)C1CCCCC1)[C@@H](c1ccc(OC)c(Br)c1)O2 (some centres undefined) | i | nt | i | i | nt | nt
O=C(NC1CCSC1=O)C1CN(C(=O)c2ccc(F)c(F)c2)C1 (centres undefined) | i | i | 8.2 | i | i | i
CCCOc1ccc(N2C(=O)C3C(C2=O)C2(C)CC3(C)CC2=O)cc1 (centres undefined) | i | i | 7.8 | i | i | i
OCC1CCN(C2CCCN(C3CCN(c4cccc(Cl)c4)CC3)C2)CC1 (centres undefined) | i | i | 5.1 | i | i | i
COc1ccc([N+](=O)[O-])cc1NC1CCCCC1C (centres undefined) | i | i | 5.7 | i | i | i
COc1ccc(O)c(C2=Nc3ccccc3N=C(c3cccc(Br)c3)C2)c1 | i | i | 5.5 | i | i | i
